G9a inh – qHTS Assay for Inhibitors of Histone Lysine Methyltransferase G9a | G9a H3K9 monomethylation, AlphaScreen, 2 h | Potency, µM (highest dose often 102 µM), for the others: at the highest dose activity, negative = inhibition, most hits filed as inhibitors | 350,000 tested, 8.8% active; note: potency is the fitted concentration of half-maximal effect; % is set by controls: 0 for no effect and ±100 for the full control effect; nearly all actives have a fitted effect of over 75% in size
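Chemiluminescent proximity detection of H3K9 monomethylation, read after 10 min bead incubation in the dark. Reaction: 20 nM G9a, 500 nM biotin-H3K9 peptide, 20 uM SAM cofactor, 2 h, room temperature, following 15 min enzyme-compound preincubation.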
PLK1 PBD block – qHTS for Inhibitors of PLK1-PDB (polo-like kinase 1 - polo-box domain): Primary Screen; Serine/threonine-protein kinase PLK1 (Homo sapiens), P53350; Plk1 PBD binding of FITC phosphopeptide, fluorescence polarization; Potency, µM, for the others: max response, negative = inhibition, usual class: inhibitors; 360,000 tested, 2.8% active; AID 720504, 2013; note: potency is the fitted concentration of half-maximal effect; series mostly up to about 57 µM; % is set by controls: 0 for no effect and ±100 for the full control effect; nearly all actives have a fitted effect of over 65% in size
BAZ2B block – qHTS Assay for Inhibitors of BAZ2B; 360,000 tested, 4.4% active; Potency, µM (series often up to 114 µM), inactives show top-dose activity change, negative = inhibition, usual class: inhibitors; AlphaScreen BAZ2B-H3K14Ac peptide displacement; Bromodomain adjacent to zinc finger domain protein 2B (Homo sapiens), Q9UIF8; AID 504333, 2011; note: potency is the fitted concentration of half-maximal effect; % is set by controls: 0 for no effect and ±100 for the full control effect; nearly all actives have a fitted effect of over 60% in size
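In this displacement format the biotinylated H3(5-23) peptide acetylated at Lys14 serves as ligand at 50 nM, with BAZ2B at 50 nM in PBS pH 7.4 containing 0.01% Tween-20. Donor and acceptor beads are 10 ug/mL final.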
PI5P4Ka inh – qHTS for Inhibitors of phosphatidylinositol 5-phosphate 4-kinase (PI5P4K). PI5P4Kalpha enzyme, ADP-Glo luminescence, 60 min; active compounds read low. Phosphatidylinositol 5-phosphate 4-kinase type-2 alpha (Homo sapiens), P48426. max response, %. 330,000 tested, 1.2% active; active = max response of -50% or lower; inconclusive = between -30% and -50%; inactive = -30% or higher; note: value at the top dose of about 77 µM; % is set by controls: 0 for no effect and ±100 for the full control effect
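Single end-point luminescence (ADP-Glo) quantified ADP from PI5P4Kalpha turnover; ATP 5 microM final, 1 h at RT, 0.1% CHAPS and 0.28 mM EGTA in HEPES pH 7.4.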
JMJD2A Tudor – qHTS Assay for Inhibitors of JMJD2A-Tudor Domain; AlphaScreen JMJD2A-Tudor / H3K4me3 peptide binding; Potency, µM (doses to about 114 µM), for inactives: at the top dose activity change, negative = inhibition, hits mostly inhibitors; 390,000 tested, 4.4% active; AID 504339, 2011; note: potency is the fitted concentration of half-maximal effect; % is set by controls: 0 for no effect and ±100 for the full control effect; nearly all actives have a fitted effect of over 50% in size
Target sequence (O75164 whole entry, looked up, the tested form may be a part): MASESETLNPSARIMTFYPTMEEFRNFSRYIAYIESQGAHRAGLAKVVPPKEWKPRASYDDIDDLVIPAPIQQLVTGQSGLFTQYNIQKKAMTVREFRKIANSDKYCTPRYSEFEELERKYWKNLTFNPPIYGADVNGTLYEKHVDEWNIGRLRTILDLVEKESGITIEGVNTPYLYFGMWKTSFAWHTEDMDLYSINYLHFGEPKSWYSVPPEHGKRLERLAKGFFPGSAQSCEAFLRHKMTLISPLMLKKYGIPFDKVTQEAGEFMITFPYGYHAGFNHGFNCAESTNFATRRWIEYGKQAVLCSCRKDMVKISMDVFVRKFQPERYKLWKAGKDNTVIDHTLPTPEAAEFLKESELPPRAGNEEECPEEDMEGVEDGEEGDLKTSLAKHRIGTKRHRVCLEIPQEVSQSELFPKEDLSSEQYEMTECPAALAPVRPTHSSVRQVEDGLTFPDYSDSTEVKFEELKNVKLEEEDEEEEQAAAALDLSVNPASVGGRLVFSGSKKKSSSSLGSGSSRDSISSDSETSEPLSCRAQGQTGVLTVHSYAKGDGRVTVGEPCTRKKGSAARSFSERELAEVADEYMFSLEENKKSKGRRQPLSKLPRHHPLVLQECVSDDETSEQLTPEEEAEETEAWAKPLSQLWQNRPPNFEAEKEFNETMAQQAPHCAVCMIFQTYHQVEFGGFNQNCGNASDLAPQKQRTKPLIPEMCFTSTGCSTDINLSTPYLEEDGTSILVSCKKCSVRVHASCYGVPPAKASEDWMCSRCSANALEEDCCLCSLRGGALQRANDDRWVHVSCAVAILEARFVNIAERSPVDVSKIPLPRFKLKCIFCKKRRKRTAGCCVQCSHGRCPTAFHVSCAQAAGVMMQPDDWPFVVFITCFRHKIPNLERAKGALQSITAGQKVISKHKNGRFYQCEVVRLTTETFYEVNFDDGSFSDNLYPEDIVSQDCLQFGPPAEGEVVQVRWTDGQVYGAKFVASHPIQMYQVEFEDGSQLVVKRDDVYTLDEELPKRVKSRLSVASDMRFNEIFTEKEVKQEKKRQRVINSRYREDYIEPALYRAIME
HP1b chromo inh – HTS for Inhibitors of HP1-beta Chromodomain Interactions with Methylated Histone Tails. 390,000 tested, 0.56% active. Chromobox protein homolog 1 (Homo sapiens), P83916. AlphaScreen HP1-beta / biotin-H3K9me3 peptide binding. Potency, µM (titrated, usually from 114 µM), inactives show top-dose activity change, negative = inhibition, usual class: inhibitors; note: potency is the fitted concentration of half-maximal effect; nearly all actives have a fitted effect of over 70% in size
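Compound inhibition of the preformed complex between 50 nM HP1-beta and 50 nM biotinylated H3K9me3 peptide was read by AlphaScreen. Buffer was PBS pH 7.4 with 0.01% Tween-20. Incubations ran 30 min at room temperature, with 10 ug/mL donor/acceptor beads.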
An asterisk follows results filed as active; ! = not active in a repeat; [ ] = another dose, or the depositor's remark. Only some compounds are listed: those with a hit (about 12% of all), similar ones and a draw of the others. Unless noted, calls come from the whole dose curve; as a rule, active = well fitted curve in the direction sought with a large enough effect; inconclusive = small, poorly fitted or top-dose-only effect, or another doubt; inactive = no such curve, though single readings can be large; an effect the other way counts as inactive or inconclusive.

Results for CCCCCC(=O)NC(=S)NC1C2CC3CC(C2)CC1C3 (stereo not drawn) ?
G9a inh: 45µM*; PLK1 PBD block: inconclusive; BAZ2B block: -4%; PI5P4Ka inh: -13; JMJD2A Tudor: 0%; HP1b chromo inh: 56%

Results for COc1ccc(N2CCN(C(=O)CCNS(=O)(=O)c3ccccc3)CC2)cc1 ?
PLK1 PBD block: 9.5µM*; BAZ2B block: -10%; PI5P4Ka inh: inconclusive; JMJD2A Tudor: inconclusive; HP1b chromo inh: -13%

How did CC1=CC(C)(C)Nc2ccc(OC(=O)c3cccnc3)cc21 do in these assays?
G9a inh: 45µM*; PLK1 PBD block: -7%; BAZ2B block: 40µM*; JMJD2A Tudor: inconclusive; HP1b chromo inh: -6%

How did CCOC(=O)/C(=C\c1cccc(O)c1)c1nc2sc(C)c(C)c2c(=O)[nH]1 do in these assays?
G9a inh: 3.2µM*; PLK1 PBD block: 4.7µM*; BAZ2B block: -28%; PI5P4Ka inh: inconclusive; JMJD2A Tudor: 56µM*; HP1b chromo inh: 28µM*

Results for COc1ccc(C)cc1NC(=O)CN1CCN(S(=O)(=O)c2ccc(C(C)C)cc2)CC1 ?
G9a inh: -4%[12.7 µM]; PLK1 PBD block: 0%; BAZ2B block: 12%; PI5P4Ka inh: 9; JMJD2A Tudor: -9%; HP1b chromo inh: 20%

How did O=C(CCCCCC(=O)N(CCO)CCO)N(CCO)CCO do in these assays?
G9a inh: 40µM*; PLK1 PBD block: -11%; BAZ2B block: -2%; PI5P4Ka inh: -1; JMJD2A Tudor: -12%[11.4 µM]; HP1b chromo inh: 32%

What do the screens show for `CN(C)/C=N/c1sc2c(c1C(N)=O)CCCC2`?
G9a inh: -10%; PLK1 PBD block: -13%; BAZ2B block: inconclusive; PI5P4Ka inh: -8; JMJD2A Tudor: -15%; HP1b chromo inh: 9%

Results for Cc1ncc(CO)c(/C=N/Nc2ccc(C(F)(F)F)cn2)c1O ?
G9a inh: -3%; PLK1 PBD block: 27µM*; BAZ2B block: 20µM*; PI5P4Ka inh: -2; JMJD2A Tudor: inconclusive; HP1b chromo inh: -24%[57 µM]

Results for O=S(=O)(c1ccc2c(c1)OCCO2)N1CCCN(S(=O)(=O)c2c(F)cccc2F)CC1 ?
G9a inh: -5%[0.501 µM]; BAZ2B block: 0%; JMJD2A Tudor: -14%; HP1b chromo inh: 33%

What do the screens show for `O=C(Nc1nnc(S(=O)(=O)N2CCCC2)s1)c1ccccc1Br`?
G9a inh: inconclusive; PLK1 PBD block: -2%; BAZ2B block: 7.1µM*!; PI5P4Ka inh: 1; JMJD2A Tudor: inconclusive; HP1b chromo inh: 52%

Results for COc1cc(OC)c2ccc(=O)oc2c1C(CC(=O)N1CCCC1)c1ccc(N(C)C)cc1 (stereo not drawn) ?
G9a inh: inconclusive; PLK1 PBD block: 3%; BAZ2B block: -30%; PI5P4Ka inh: -6; JMJD2A Tudor: inconclusive; HP1b chromo inh: -4%

How did COc1ccc(CCNC(=O)CC(=O)N/N=C/c2ccc(Br)cc2)cc1OC do in these assays?
PLK1 PBD block: -20%; BAZ2B block: 5%; PI5P4Ka inh: 5; JMJD2A Tudor: -9%; HP1b chromo inh: 23%

Results for CNC(=O)C1CCN(Cc2cc3ccccc3n2Cc2cccc(C)c2)CC1 ?
G9a inh: -1%[59 µM]; BAZ2B block: inconclusive; JMJD2A Tudor: -30%; HP1b chromo inh: -17%

How did O=C(O)c1ccccc1/C=N/Nc1ccc(S(=O)(=O)N2CCCC2)cc1[N+](=O)[O-] do in these assays?
G9a inh: inconclusive; PLK1 PBD block: -11%; BAZ2B block: inconclusive; PI5P4Ka inh: -2; JMJD2A Tudor: -35%; HP1b chromo inh: -2%

What do the screens show for `CSc1ccc(C2CC(=O)Nc3c2c(=O)n(C)c(=O)n3C)cc1` (stereo not drawn)?
G9a inh: -1%; PLK1 PBD block: 27µM*; BAZ2B block: 2%; PI5P4Ka inh: -5; JMJD2A Tudor: -9%[11.4 µM]; HP1b chromo inh: 8%

What do the screens show for `CCc1noc2nc(C)n(CC(=O)O)c(=O)c12`?
G9a inh: -3%[59 µM]; BAZ2B block: -6%; JMJD2A Tudor: -8%; HP1b chromo inh: 38%

What do the screens show for `O=C(CSc1ccccc1)NCC(c1ccco1)N1CCCCC1` (stereo not drawn)?
G9a inh: 3%[12.7 µM]; PLK1 PBD block: inconclusive; BAZ2B block: -20%; PI5P4Ka inh: 9; JMJD2A Tudor: -10%; HP1b chromo inh: 13%

Results for CCOc1cc2[nH]c(=S)n(CCCC(=O)NCc3ccccn3)c(=O)c2cc1OCC ?
G9a inh: 66%; PLK1 PBD block: 11%; BAZ2B block: -24%; PI5P4Ka inh: -1; JMJD2A Tudor: 0%; HP1b chromo inh: 38%

Results for CCOC(=O)CCCCC(=O)c1[nH]c(=O)[nH]c1CSc1nc2ccccc2[nH]1 ?
G9a inh: 1.6µM*; PLK1 PBD block: inconclusive; BAZ2B block: inconclusive; JMJD2A Tudor: 79µM*; HP1b chromo inh: 21%

Results for Cc1ccc2c(c1)N(CCCC(=O)Nc1cccc(C(F)(F)F)c1)C(=O)CO2 ?
G9a inh: 14%[59 µM]; PLK1 PBD block: 27µM*; BAZ2B block: -4%; PI5P4Ka inh: 8; JMJD2A Tudor: 16µM*!; HP1b chromo inh: -16%[57 µM]

How did Cc1ccc(Cl)cc1Nc1nc(-c2sc(NC(=O)c3cccc(Cl)c3)nc2C)cs1 do in these assays?
G9a inh: 32µM*; BAZ2B block: inconclusive

Results for COc1ccccc1Nc1c2c(nc3ccc(NC(=O)c4ccc(N(C)C)cc4)cc13)CCCC2 ?
G9a inh: 7.9µM*; BAZ2B block: 4µM*; JMJD2A Tudor: 16µM*; HP1b chromo inh: -22%

Results for NC(=S)N/N=C/c1cn(-c2ccccc2)nc1-c1cccnc1 ?
G9a inh: 4%; PLK1 PBD block: 3.4µM*; BAZ2B block: -5%; PI5P4Ka inh: -54*; JMJD2A Tudor: -24%[11.4 µM]; HP1b chromo inh: -7%

How did Cc1ccsc1C(=O)Nc1nnc(-c2ccco2)o1 do in these assays?
G9a inh: -11%[59 µM]; PLK1 PBD block: -10%; BAZ2B block: 79µM*; PI5P4Ka inh: -6; JMJD2A Tudor: -27%; HP1b chromo inh: 51%

Results for Cc1c(NC(=O)C(C)OC(=O)c2cc(-c3cccc4ccccc34)nc3ccccc23)c(=O)n(-c2ccccc2)n1C (stereo not drawn) ?
G9a inh: 11µM*; PLK1 PBD block: -10%; BAZ2B block: -5%; PI5P4Ka inh: 1; JMJD2A Tudor: -27%; HP1b chromo inh: -3%

Results for COc1ccc(C2=CC3=C(Br)C(=O)C(C)(OC(=O)c4ccc(Cl)nc4)C(=O)C3=CO2)cc1 (stereo not drawn) ?
G9a inh: -36%[59 µM]; PLK1 PBD block: 12µM*; BAZ2B block: 56µM*; PI5P4Ka inh: inconclusive; JMJD2A Tudor: 79µM*; HP1b chromo inh: 50µM*

Assay outcomes: PubChem BioAssay, National Center for Advancing Translational Sciences (NCATS)
